DT40 TDP1 no CPT: qHTS for Inhibitors of human tyrosyl-DNA phosphodiesterase 1 (TDP1): qHTS in cells in absence of CPT; AID 686978, 2013; 420,000 tested, 15% active; DT40 Tdp1-/- hTDP1 cells, no CPT, ATP luminescence, 48 h; Potency, µM (highest dose often 46.2 µM), for inactives: at the highest dose activity change, negative = growth inhibition, hits mostly inhibitors; also: nearly all actives have a fitted effect of over 55% in size
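Compound effects on proliferation are scored in DT40 Tdp1-/-;hTDP1 cells in the absence of CPT. ATP levels (CellTiter-Glo luminescence) are recorded after a ≥48 hr, 37 °C incubation.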
KAT2A inh: inhibitors of human GCN5L2 histone acetyltransferase. Q92830. GCN5L2 HAT assay, ThioGlo1 CoA-SH fluorescence. Potency, µM (titrated, usually from 58.9 µM), for inactives: top-dose activity change, negative = inhibition, actives largely listed as inhibitors. 390,000 tested, 0.21% active. AID 504327
Target sequence (Q92830 whole entry, looked up): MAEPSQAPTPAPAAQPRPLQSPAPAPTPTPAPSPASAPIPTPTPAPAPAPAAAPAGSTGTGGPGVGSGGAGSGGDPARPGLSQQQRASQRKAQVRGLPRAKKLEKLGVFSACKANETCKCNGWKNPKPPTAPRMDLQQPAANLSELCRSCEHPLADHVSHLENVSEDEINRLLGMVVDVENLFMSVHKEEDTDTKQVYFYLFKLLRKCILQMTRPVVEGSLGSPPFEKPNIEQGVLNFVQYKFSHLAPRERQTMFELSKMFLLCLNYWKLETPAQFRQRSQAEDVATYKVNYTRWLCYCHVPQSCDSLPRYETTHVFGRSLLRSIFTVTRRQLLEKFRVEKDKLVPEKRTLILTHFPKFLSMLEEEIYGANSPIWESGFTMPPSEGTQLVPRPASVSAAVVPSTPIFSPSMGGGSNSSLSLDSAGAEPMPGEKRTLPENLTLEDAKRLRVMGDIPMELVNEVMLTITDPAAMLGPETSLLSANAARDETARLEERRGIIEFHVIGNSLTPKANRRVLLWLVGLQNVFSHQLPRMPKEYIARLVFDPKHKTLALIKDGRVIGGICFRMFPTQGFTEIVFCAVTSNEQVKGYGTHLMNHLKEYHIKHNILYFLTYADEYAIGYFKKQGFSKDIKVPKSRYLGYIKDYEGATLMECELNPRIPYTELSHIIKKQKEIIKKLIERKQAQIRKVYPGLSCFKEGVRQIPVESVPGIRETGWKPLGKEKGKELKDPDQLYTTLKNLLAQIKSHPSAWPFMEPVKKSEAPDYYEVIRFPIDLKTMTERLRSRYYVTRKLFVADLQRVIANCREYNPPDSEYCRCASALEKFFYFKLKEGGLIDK
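GCN5L2 (20 nM) in 50mM HEPES pH 7.5, 0.1mM EDTA, 0.01% Tween-20 preincubated 15 min with compounds at room temperature. Reaction started with H3(1-25) 75uM, acetyl-CoA 70uM, ThioGlo1 50uM; CoA-thiol fluorescence (Ex340/Em540) read at 0 and 20 min.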
VDR inh: vitamin D3 receptor (human) inhibition; 400,000 tested, 0.93% active; VDR-SRC2-3 peptide fluorescence polarization, 2 h; AID 504847; Potency, µM, for the others: max response, negative = inhibition, actives largely listed as inhibitors; P11473
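Fluorescence polarization assay measuring small-molecule disruption of VDR binding to the coregulator peptide SRC2-3. Compounds were pin-transferred (23 nl) into the reagent mix and incubated 2 h at room temperature before reading.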
PLK1 PBD inh: PLK1 (human) polo-box domain binding inhibition; 360,000 tested, 2.8% active; Potency, µM, inactives show max response, negative = inhibition, most hits filed as inhibitors; Plk1 PBD binding of FITC phosphopeptide, fluorescence polarization; P53350; also: series mostly up to about 57 µM; nearly all actives have a fitted effect of over 65% in size
DT40 TDP1 CPT: DT40-hTDP1 cell growth loss with CPT. chicken DT40 Tdp1-/-;hTDP1 cells + 20 nM CPT, ATP luminescence, 48 h. Potency, µM (highest dose often 46.2 µM), for inactives: at the top dose activity change, negative = growth inhibition, hits mostly inhibitors. AID 686979. 420,000 tested, 12% active; also: nearly all actives have a fitted effect of over 55% in size
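Cell growth measured by CellTiter-Glo luminescence after a minimum 48 h, 37 C compound exposure with 20 nM CPT in Tdp1-knockout DT40 cells stably expressing hTDP1, seeded 400/well; qHTS titration format.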
TDP1 block: TDP1 (human) enzyme inhibition; Q9NUW8; recombinant TDP1, AlphaScreen DNA substrate cleavage; Potency, µM (titrated, usually from 130 µM), for inactives: at the highest dose activity change, negative = inhibition, usual class: inhibitors; 350,000 tested, 0.28% active; also: nearly all actives have a fitted effect of over 40% in size
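Compounds were preincubated with Tdp1 (1 nM final) for 15 min at room temperature before substrate (15 nM final) started a 5 min reaction; beads (10 ug/ml final) were then added for 10 min before AlphaScreen detection.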
* = called active by the depositor; ? = inconclusive; · = no result given; [ ] = remark or other dose. The list is not random: actives were taken first. Their share in the collection is about 18%. Calls follow the shape of the dose curve; as a rule, active = well fitted curve in the direction sought with a large enough effect; inconclusive = small, poorly fitted or top-dose-only effect, or another doubt; inactive = no such curve, though single readings can be large; an effect the other way counts as inactive or inconclusive. % is scaled to controls: 0 for no effect and ±100 for the full control effect; potency is read from the fitted curve at half-maximal effect.

SMILES	DT40 TDP1 no CPT	KAT2A inh	VDR inh	PLK1 PBD inh	DT40 TDP1 CPT	TDP1 block
C=C1C2c3ccccc3C(CC2(C)O[Si](C)(C)C)N1C(=O)OC (stereo not given)	·	·	·	·	·	7%[21 µM]
COc1cc(NC(=O)c2ccc(-c3cccnc3)c3ccoc23)cc(OC)c1OC	6.5µM*	·	·	-20%	13µM*	·
Nc1sc2c(c1C(=O)c1ccccc1)CCCC2	-22%	-4%	?	21µM*	-19%	11%
Cn1c2ccccc2c2c(C(=O)N3CCN(c4cccc(C(F)(F)F)c4)CC3)cn(C3CCCCC3)c(=O)c21	16µM*	-13%	5%	·	?	0%[12.3 µM]
C=CCNc1nc(NCc2ccco2)nc(OCC)n1	?	3%	12%	-2%	21µM*	2%
Cc1ccc(C)c(Nc2cc(C)nc(-c3ccccc3O)n2)c1	5.8µM*	1%	6%	5%	6.5µM*	·
O=c1c(-c2cc(-c3ccccc3)nc3c2COc2ccc(Cl)cc2-3)coc2ccc(F)cc12	7%	0%	5%	·	3%	7%
O=C(NNC(=S)NC(=O)c1cccs1)c1ccc(O)cc1	?	-4%	4%	-8%	23µM*	11%
COc1ccccc1NCc1cccn1-c1nnc(N2CCCCCC2)s1	?	15%	6%	·	?	8%
COc1ccccc1N1CCN(c2c3c(nc4nncn24)CCC3)CC1	4%	2%	3%	·	-1%	5%
COc1ccc(C2NC(=O)C(C#N)=C(S)N2c2ccc(C)cc2)cc1OC (stereo not given)	?	-5%	32µM*	?	?	0%
CCCn1c2ccccc2c2cnn(CC(=O)NCCCN3C(C)CCCC3C)c(=O)c21 (stereo not given)	?	-28%	-9%	-2%	?	4%
CCCCn1c(CN(Cc2ccccc2)Cc2ccccc2)nc2c1c(=O)n(C)c(=O)n2C	18µM*	·	9%	-2%	13µM*	·
O=C(c1noc2c1CCCC2)N1CCN(C(c2ccccc2)c2ccccc2)CC1	·	-13%	·	·	·	0%
CC1=C(C(=O)N(C(C)C)C(C)C)CC(CC(=O)NCc2cccc3ccccc23)C(=O)N1Cc1ccccc1 (stereo not given)	15µM*	·	·	-10%	?	·
O=C(Nc1ccc(F)cc1F)c1c2c(nc3ccccc13)C(=O)N(C1CCCCC1)C2	?	-8%	-4%	·	?	6%
Cc1cc(NC(=O)c2cccs2)ncc1NC(=O)C(C)(C)C	-11%	2%	-21%	-6%	-20%	·
O=c1onc2cnc3ccccc3n12	13µM*	-7%	?	·	?	17%
CC(=O)c1ccc(N2CCN(C(=O)CCCc3nc4ccccc4s3)CC2)cc1	10µM*	-4%	4%	-5%	12µM*	-3%
CCN(CC)c1nc2c(c(=O)[nH]c(=O)n2C)n1CCCc1ccccc1	10µM*	-9%	-12%	-15%	?	7%
COc1ccc(/C=N\NC(=O)c2nn(C)cc2Cl)cc1CN1CCOCC1	-7%	-5%	-8%	2%	21%	3%
O=C(Nc1cccc(OC(F)(F)F)c1)c1ccc(-c2cccnc2)c2ccoc12	?	·	·	-9%	?	·
O=C(Cc1ccc(F)cc1)N[C@@H]1c2ccccc2CC[C@H]1OCc1ccccc1	-24%	0%	12%	2%	-16%	1%[56.1 µM]
CCc1nnc2c(Nc3ccccc3Br)nc3ccccc3n12	?	-1%	11%	·	-28%	5%

Compound activity from PubChem.
